Data from PubChem BioAssay.
The source made the active and inactive calls.

Tests used:
[1] = system: Plasmodium falciparum Sir2 (PF13_0152, Sir2A); assay: pfSir2 binders on small-molecule microarrays, primary screen, biochemical, small-molecule microarray, 635 nm fluorescence (AID 1098); conditions: small-molecule microarray binding, fluorescence 635 nm; higher = more signal;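 also: score merges spot fluorescence intensity with its signal-to-noise ratio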
[2] = small-molecule microarray binders of probe aDKK1, primary screen, biochemical, biotinylated probe, 635/667 nm fluorescence (AID 1099); conditions: higher = more signal;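 also: score merges 667nm spot fluorescence with signal to noise across triplicate slides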
[3] = small-molecule microarray binders of probe aCHRDL2, primary screen, biochemical, biotinylated probe, 635/667 nm fluorescence (AID 1100); conditions: higher = more signal
[4] = splicing luciferase reporter signal modulators, primary screen, spliceosome inhibition project, cell-based, HEK293, splice +/- reporter (AID 1101); conditions: luminescence, 24 h, higher = more signal, called active from +8 up or from −8 down;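 also: HEK293 cells carrying a splicing-competent luciferase reporter gene; test concentration not given here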
[5] = target: Fibroblast growth factor 10 (Homo sapiens) (UniProt O15520); assay: FGF10 binders on small-molecule microarrays, primary screen, biochemical, small-molecule microarray, 635 nm fluorescence (AID 1102); conditions: FGF10 binding, fluorescence 635 nm, higher = more signal
[6] = system: glycogen synthase kinase-3 (GSK3A per assay name; protocol says GSK3B); assay: GSK3 binders on small-molecule microarrays, primary screen, biochemical, small-molecule microarray, 635 nm fluorescence, GSK3A (AID 1103); conditions: small-molecule microarray binding, fluorescence 635 nm; higher = more signal; also: the record names both GSK3A and GSK3B
[7] = target: Epidermal growth factor receptor (Homo sapiens) (UniProt P00533); assay: EGFR binders on small-molecule microarrays, primary screen, biochemical, small-molecule microarray, 635 nm fluorescence (AID 1104); conditions: EGFR binding, higher = more signal;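 also: score merges 667 nm emission intensity with spot signal to noise over triplicate slides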
[8] = target: Follistatin-related protein 3 (Homo sapiens) (UniProt O95633); assay: FSTL3 binders on small-molecule microarrays, primary screen, biochemical, small-molecule microarray, 635 nm fluorescence (AID 1105); conditions: FSTL3 binding, higher = more signal;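 also: score merges emission near 667 nm and signal to noise per printed spot across three slides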
[9] = target: Dickkopf-related protein 1 (Homo sapiens) (UniProt O94907); assay: DKK1 binders on small-molecule microarrays, primary screen, biochemical, small-molecule microarray, 635 nm fluorescence scan (AID 1106); conditions: DKK1 binding, higher = more signal;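 also: score merges emission near 667 nm with signal to noise over three replicate slides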
[10] = system: Inhibin beta A chain (activin A); assay: INHBA (activin A) binders on microarrays, primary screen, biochemical, small-molecule microarray, 635 nm fluorescence scan (AID 1107); conditions: small-molecule microarray binding, higher = more signal;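 also: mouse activin A protein probed at 4.33 µg/mL on printed slides; score merges bound-protein fluorescence near 667 nm with spot signal-to-noise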
[11] = system: Human papillomavirus type 1a protein E7 (residues 44-93); assay: HPV1a E7 fragment binders on microarrays, primary screen, biochemical, small-molecule microarray, residues 44-93, 635 nm fluorescence (AID 1108); conditions: small-molecule microarray binding, fluorescence 635 nm; higher = more signal;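 also: E7 fragment applied at 1 µg/mL in TBST for 1 h at 4 C; score combines spot fluorescence with its signal to noise ratio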
[12] = modulators of HCV replicon luciferase signal, primary screen, HCV replication inhibitor project, Huh7 cells, luciferase reporter (AID 1109); conditions: 48 h, higher = more signal;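 also: huh7 hepatoma cells harbouring a luciferase neomycin HCV replicon reporter; luciferase luminescence as measure of HCV replicon replication; test concentration not given here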
[13] = target: Left-right determination factor 2 (Homo sapiens) (UniProt O00292); assay: LEFTY2 binders on small-molecule microarrays, primary screen, biochemical, small-molecule microarray, 635 nm fluorescence scan (AID 1110); conditions: LEFTY2 binding, higher = more signal
[14] = target: Calmodulin-1 (Homo sapiens) (UniProt P0DP23); assay: CALM1 binders on microarrays, EGTA buffer, profiling panel, biochemical, small-molecule microarray, Cy5-labelled CALM1 (AID 1111); conditions: Cy5-CALM1 binding fluorescence, higher = more signal;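 also: labelled calmodulin applied in Tris saline Tween buffer holding calcium plus EGTA and DTT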
[15] = target: Calmodulin-1 (Homo sapiens) (UniProt P0DP23); assay: calcium-bound CALM1 binders on microarrays, profiling panel, artefact control for SMM control-protein annotation, biochemical, small-molecule microarray, Cy5-labelled CALM1, plus calcium (AID 1112); conditions: Cy5-CALM1 binding fluorescence, higher = more signal;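 also: score merges spot fluorescence with signal to noise from triplicate slides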
[16] = small-molecule microarray binders of probe aWnt5a, primary screen, biochemical, biotinylated probe, 635/667 nm fluorescence (AID 1113); conditions: higher = more signal;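 also: score merges 667 nm fluorescence intensity with signal-to-noise per printed feature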
[17] = small-molecule microarray binders of probe aShh, primary screen, biochemical, biotinylated probe, 635/667 nm fluorescence (AID 1114); conditions: higher = more signal;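 also: probe is biotin-labelled aShh protein from a stem cell growth factor screen; measures binding of labelled protein to compounds printed on the slide; score merges feature fluorescence at 667 nm with signal-to-noise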
[18] = small-molecule microarray binders of probe aNog, primary screen, biochemical, biotinylated probe, 635/667 nm fluorescence (AID 1115); conditions: higher = more signal;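 also: probe is biotinylated aNog protein used at 0.15 µg/mL for 1 h at 4 C; z-score combines 667 nm fluorescence of each spot with its signal to noise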
[19] = target: Torsin-1A-interacting protein 1 (Homo sapiens) (UniProt Q5JTV8); assay: LAP1 binders from COS7 cell lysate, primary screen, small-molecule microarray, 635/667 nm fluorescence (AID 1116); conditions: COS7-hLAP1 lysate binding, 635 nm fluorescence, higher = more signal
[20] = target: Alpha-bungarotoxin (Bungarus multicinctus) (UniProt P60615); assay: alpha-bungarotoxin binders on microarray, profiling panel, artefact control for SMM control protein annotation, biochemical, small-molecule microarray, Alexa647 label, 635/667 nm fluorescence (AID 1117); conditions: alpha-BTX-A647 binding fluorescence, higher = more signal
Alpha-bungarotoxin (Bungarus multicinctus), sequence (P60615 whole entry, looked up): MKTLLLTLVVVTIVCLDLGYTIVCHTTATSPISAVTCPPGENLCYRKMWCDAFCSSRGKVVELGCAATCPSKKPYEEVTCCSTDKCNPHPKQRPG

Torsin-1A-interacting protein 1 (Homo sapiens), sequence (Q5JTV8 whole entry, looked up): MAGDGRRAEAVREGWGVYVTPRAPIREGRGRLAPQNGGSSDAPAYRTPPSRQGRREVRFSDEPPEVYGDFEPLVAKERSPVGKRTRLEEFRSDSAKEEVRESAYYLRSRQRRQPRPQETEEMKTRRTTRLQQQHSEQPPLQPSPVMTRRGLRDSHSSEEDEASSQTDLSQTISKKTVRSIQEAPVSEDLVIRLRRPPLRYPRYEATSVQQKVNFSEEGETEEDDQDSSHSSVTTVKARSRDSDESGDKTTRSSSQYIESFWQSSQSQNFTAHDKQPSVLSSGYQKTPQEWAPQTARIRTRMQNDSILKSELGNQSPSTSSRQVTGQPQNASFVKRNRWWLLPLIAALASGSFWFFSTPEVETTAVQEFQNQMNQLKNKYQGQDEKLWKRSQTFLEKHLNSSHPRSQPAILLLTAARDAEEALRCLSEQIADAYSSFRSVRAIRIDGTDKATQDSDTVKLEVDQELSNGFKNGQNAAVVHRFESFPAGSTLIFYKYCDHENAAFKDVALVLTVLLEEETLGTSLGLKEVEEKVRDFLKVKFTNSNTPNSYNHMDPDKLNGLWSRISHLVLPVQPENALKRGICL
Fibroblast growth factor 10 (Homo sapiens), sequence (O15520 whole entry, looked up): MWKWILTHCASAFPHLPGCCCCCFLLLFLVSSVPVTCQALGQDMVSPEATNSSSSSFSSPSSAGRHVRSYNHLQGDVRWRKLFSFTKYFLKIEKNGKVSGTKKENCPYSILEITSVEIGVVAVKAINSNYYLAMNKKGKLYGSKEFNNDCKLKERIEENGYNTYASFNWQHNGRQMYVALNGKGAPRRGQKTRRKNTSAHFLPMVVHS
Epidermal growth factor receptor (Homo sapiens), sequence (P00533 whole entry, looked up): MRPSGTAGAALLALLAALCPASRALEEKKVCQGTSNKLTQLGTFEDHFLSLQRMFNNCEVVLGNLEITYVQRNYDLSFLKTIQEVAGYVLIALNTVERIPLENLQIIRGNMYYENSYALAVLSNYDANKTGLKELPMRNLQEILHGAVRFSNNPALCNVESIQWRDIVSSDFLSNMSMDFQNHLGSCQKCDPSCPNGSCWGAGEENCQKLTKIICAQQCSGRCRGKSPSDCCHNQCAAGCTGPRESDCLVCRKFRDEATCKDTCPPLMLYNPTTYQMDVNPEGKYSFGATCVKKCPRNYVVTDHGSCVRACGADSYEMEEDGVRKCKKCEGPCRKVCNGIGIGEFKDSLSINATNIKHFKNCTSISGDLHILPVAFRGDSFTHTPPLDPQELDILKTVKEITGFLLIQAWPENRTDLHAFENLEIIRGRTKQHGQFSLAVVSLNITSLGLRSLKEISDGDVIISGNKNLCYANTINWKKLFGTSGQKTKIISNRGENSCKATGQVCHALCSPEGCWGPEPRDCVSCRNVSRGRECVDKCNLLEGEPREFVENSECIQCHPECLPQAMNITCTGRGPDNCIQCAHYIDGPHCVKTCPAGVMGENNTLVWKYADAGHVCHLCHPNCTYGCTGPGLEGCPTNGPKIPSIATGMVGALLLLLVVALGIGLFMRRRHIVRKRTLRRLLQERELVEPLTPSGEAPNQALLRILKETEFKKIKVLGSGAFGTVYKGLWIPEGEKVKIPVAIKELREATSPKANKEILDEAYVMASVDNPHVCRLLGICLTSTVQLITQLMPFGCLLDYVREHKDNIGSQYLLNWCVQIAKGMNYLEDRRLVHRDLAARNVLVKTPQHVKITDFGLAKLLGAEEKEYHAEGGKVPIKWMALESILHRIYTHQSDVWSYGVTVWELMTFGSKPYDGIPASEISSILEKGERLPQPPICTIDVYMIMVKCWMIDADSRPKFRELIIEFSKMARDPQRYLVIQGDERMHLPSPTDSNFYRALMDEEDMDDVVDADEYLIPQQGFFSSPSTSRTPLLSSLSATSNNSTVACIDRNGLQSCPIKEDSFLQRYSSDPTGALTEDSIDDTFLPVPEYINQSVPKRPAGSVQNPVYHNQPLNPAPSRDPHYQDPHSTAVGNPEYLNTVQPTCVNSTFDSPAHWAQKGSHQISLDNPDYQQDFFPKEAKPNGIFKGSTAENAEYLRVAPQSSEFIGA
Follistatin-related protein 3 (Homo sapiens), sequence (O95633 whole entry, looked up): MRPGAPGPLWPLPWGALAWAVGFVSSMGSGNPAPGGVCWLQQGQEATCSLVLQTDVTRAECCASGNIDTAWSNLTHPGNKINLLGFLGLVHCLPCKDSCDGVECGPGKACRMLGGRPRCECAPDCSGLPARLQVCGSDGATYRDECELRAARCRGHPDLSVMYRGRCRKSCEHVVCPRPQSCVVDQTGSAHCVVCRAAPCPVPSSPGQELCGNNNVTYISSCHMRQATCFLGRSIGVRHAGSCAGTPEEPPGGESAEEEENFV
Dickkopf-related protein 1 (Homo sapiens), sequence (O94907 whole entry, looked up): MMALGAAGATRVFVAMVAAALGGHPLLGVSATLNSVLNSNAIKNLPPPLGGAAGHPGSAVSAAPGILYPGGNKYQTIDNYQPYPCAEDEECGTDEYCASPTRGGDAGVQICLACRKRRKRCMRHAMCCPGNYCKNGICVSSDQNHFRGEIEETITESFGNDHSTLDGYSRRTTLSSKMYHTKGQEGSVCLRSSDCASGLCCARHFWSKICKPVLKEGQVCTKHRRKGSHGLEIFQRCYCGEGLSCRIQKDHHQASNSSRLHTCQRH
Left-right determination factor 2 (Homo sapiens), sequence (O00292 whole entry, looked up): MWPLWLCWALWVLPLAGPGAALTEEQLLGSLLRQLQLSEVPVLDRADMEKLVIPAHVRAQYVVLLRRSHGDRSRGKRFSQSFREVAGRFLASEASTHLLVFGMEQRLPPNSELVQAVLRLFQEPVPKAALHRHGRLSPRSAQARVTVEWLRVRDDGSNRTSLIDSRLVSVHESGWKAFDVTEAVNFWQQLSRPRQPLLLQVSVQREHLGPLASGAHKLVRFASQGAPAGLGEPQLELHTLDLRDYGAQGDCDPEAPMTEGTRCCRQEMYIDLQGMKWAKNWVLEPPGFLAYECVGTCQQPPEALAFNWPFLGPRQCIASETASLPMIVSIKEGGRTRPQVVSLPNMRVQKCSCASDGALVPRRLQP

Row | Structure (SMILES) | composite z-score [1] | composite z-score [2] | composite z-score [3] | z-score [4] | composite z-score [5] | composite z-score [6] | composite z-score [7] | composite z-score [8] | composite z-score [9] | composite z-score [10] | composite z-score [11] | z-score [12] | composite z-score [13] | composite z-score [14] | composite z-score [15] | composite z-score [16] | composite z-score [17] | composite z-score [18] | composite z-score [19] | composite z-score [20]
1 | C=CCC(OC(C)=O)[C@@H]1[C@@H](N(Cc2cc3ccccc3o2)C(=O)Cc2ccc(OC)cc2)c2cc(OCCCO)ccc2N1C(=O)c1ccc2ccccc2c1 (stereo not given in full) | 1.02 | -0.172 | 0.395 | -0.564 (inactive) | -0.0205 | -0.683 | -0.536 | -0.0573 | -0.306 | 1.16 | 0.0806 | -0.359 | -0.0999 | -0.428 | 0.174 | -0.0754 | 0.0062 | -0.125 | 0.0296 | -0.396
2 | O=C1OCCC=C[C@H]2OC34C=CCN(c5ccc(Cl)cc5)C(=O)[C@H]3N(CCCO)C(=O)[C@@H]4C12 (stereo not given in full) | -0.41 | -0.227 | 0.0093 | -1.29 (inactive) | 0.0364 | -1.4 | -0.522 | -0.181 | -0.455 | 1.52 | -0.726 | -1.04 | -0.131 | 0.0745 | 0.168 | -0.182 | -0.186 | 0 | -0.421 | 0.275
3 | Cc1ccc(S(=O)(=O)N2C[C@@H](C(=O)O)[C@H](Sc3ccccc3)C[C@H]2c2ccccc2)cc1 | 1.47 | 0.707 | 0.999 | 1.64 (inactive) | 1.15 | 0.586 | 0.14 | 1.29 | -0.503 | 0.49 | 1.14 | -0.697 | 0.0026 | 1.61 | -0.127 | 0.0775 | 0.0684 | 1.45 | 1.97 | 0.729
4 | CO[C@H]1O[C@H](CO)[C@@H](OC(=O)Nc2ccc(Oc3ccccc3)cc2)[C@H](OC(=O)Nc2ccc3c(c2)OCO3)[C@@H]1OC(=O)Nc1ccc2c(c1)OCO2 | 1.38 | 0.337 | 0.478 | -0.762 (inactive) | 1.17 | 1.33 | 0.54 | 1.39 | 0.46 | 0.707 | 0.794 | 0.166 | 0.627 | 1.15 | -0.23 | 0.0374 | 0.246 | 0.565 | 1.37 | 1.26
5 | NC(=O)[C@@H]1[C@H]2C(=O)O[C@H](c3ccccc3)[C@H](c3ccccc3)N2[C@H](c2ccc(O)cc2)[C@@]12C(=O)Nc1ccc(C#CC3=CCCCC3)cc12 | 0.735 | -0.0562 | -0.42 | -2.28 (inactive) | 0.676 | 0.439 | -0.122 | 0.31 | -0.333 | 0.763 | 1.42 | -3.23 | -0.585 | 0.573 | 0.199 | 0.065 | 1.78 | 1.01 | 0.453 | 0.334
6 | COc1ccc(C(O)C2C=CC3C(=O)N(C)C(=O)C3N2N(c2ccccc2)c2ccccc2)c2ccccc12 (stereo not given) | 1.42 | 0.464 | 1.04 | 1.04 (inactive) | 0.784 | -0.16 | 0.23 | 1.19 | 0.569 | 1.13 | -0.452 | 0.352 | 0.0468 | -0.078 | -0.511 | 0.0328 | -0.0011 | 0.0984 | 1.68 | 0.429
